We go through 41 molecules from PubChem BioAssay (NCI).

Assay [1] is described as follows: NCI Yeast Anticancer Drug Screen. Data for the rad50 strain (AID 155).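 Also: 0% = growth of vehicle-only cultures of the same strain.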 The settings on record: S. cerevisiae rad50 strain growth inhibition; at 50.0 µM; hits give high values. An outline of the steps:
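Compounds were tested on a yeast strain with an engineered DNA damage repair alteration; the reported value is growth inhibition normalised to vehicle treatment.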

A short description of assay [2]: NCI Yeast Anticancer Drug Screen. Data for the mec2-1 strain (AID 157). The settings on record: S. cerevisiae mec2-1 strain, at 50.0 µM, hits give high values. An outline of the steps: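 Cells of the genetically defined mec2-1 yeast strain are incubated with test compound. Inhibition of growth is calculated against vehicle-treated controls.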
Assay [3] in a line: NCI Yeast Anticancer Drug Screen. Data for the sgs1 mgt1 strain (AID 161).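 Also: 0% = growth of cultures given vehicle only.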 The settings on record: S. cerevisiae sgs1 mgt1 strain, at 50.0 µM, hits give high values. In a few lines:
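Mutant yeast exposed to compound; growth scored against vehicle-only wells.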

Assay [4] in a line: NCI Yeast Anticancer Drug Screen. Data for the cln2 rad14 strain (AID 165).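 Also: 0% = growth equal to vehicle treated cultures.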 The settings on record: S. cerevisiae cln2 rad14 strain, at 50.0 µM, hits give high values. An outline of the steps: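 The screen exposed genetically defined yeast (cln2 rad14) to test compounds and scored growth inhibition relative to vehicle-treated controls.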
Assay [5] in a line: NCI Yeast Anticancer Drug Screen. Data for the bub3 strain (AID 167). The settings on record: S. cerevisiae bub3 mutant strain, at 50.0 µM, hits give high values. An outline of the steps:
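Growth of a checkpoint-deficient yeast mutant is measured after compound exposure. Values represent inhibition relative to vehicle.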

Assay [6] can be described thus: NCI Yeast Anticancer Drug Screen. Data for the mlh1 rad18 strain (AID 175). The settings on record: S. cerevisiae mlh1 rad18 strain growth inhibition; at 50.0 µM; hits give high values. An outline of the steps: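 Compound-treated yeast growth, normalised to vehicle controls. Strain bears defined DNA repair mutations.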

The panel holds about 79,000 compounds, 15% with a hit somewhere; the sample as a whole holds those more often. A number with no mark means an inactive call. Activity calls are given as the source filed them. Rule as the data show it: active = growth inhibition above about 70%; inactive = the rest.

On to `NC(=O)C(N)Cc1ccc(OCc2ccccc2)c(OCc2ccccc2)c1` (stereo unspecified), for which the growth inhibition was 1.4% in assay [1]; 3.35% in assay [2]; 7.3% in assay [3]; -12.8% in assay [4]; 2.45% in assay [5]; 26.2% in assay [6].
Take `COc1ccc(CC2(C(=O)O)NCCc3cc(O)c(OC)cc32)cc1O` (stereo unspecified): the growth inhibition in assay [1] was 16.7%; in assay [2], -3.25%; in assay [3], -13.7%; in assay [4], 4.15%; in assay [5], -0.5%; in assay [6], -5.5%.
Consider `COc1cccc(C2c3cc4c(cc3OC(N3CCOCC3)C2C)OCO4)c1OC` (stereo unspecified), for which the growth inhibition was -25.4% in assay [1]; -10.1% in assay [2]; -7.85% in assay [3]; 2.55% in assay [4]; -2.05% in assay [5]; -6.1% in assay [6].
For the molecule `COc1nc(N)c2[nH]cnc2n1`, the growth inhibition is 0.95% in assay [1]; 21.4% in assay [2]; 2.05% in assay [3]; 21.4% in assay [4]; 5.15% in assay [5]; 3.4% in assay [6].
Consider `CCOC(=O)/C(C)=C/CC1=C(O)c2ccccc2C(=O)C1=O`, for which the growth inhibition in assay [1] is 7.3%; in assay [2], 23.7%; in assay [3] it was 14.1%; in assay [4] it was 16.2%; in assay [5], 1.95%; in assay [6], 16.8%.
As for `c1ccc(-n2nnnc2-c2nnnn2-c2ccccc2)cc1`, the growth inhibition in assay [1] was -7.35%; in assay [2] it was -5.2%; in assay [3], -1.5%; in assay [4], -18.7%; in assay [5] it was 20.7%; in assay [6] it was -11%.
`OCCc1cc2ccccc2c2ccccc12`: the growth inhibition in assay [1] was -3.55%; in assay [2] it was 6.75%; in assay [3], -4.8%; in assay [4], -11.9%; in assay [5], -15.9%; in assay [6] it was -12.9%.
Consider `CCOC(=O)c1cc2c([N+](=O)[O-])cccc2[nH]1`, for which the growth inhibition in assay [1] is 18.4%; in assay [2], -5.9%; in assay [3], -2.2%; in assay [4], -35.5%; in assay [5], 6.45%; in assay [6] it was 13.7%.
For the molecule `OCC1OC(n2c(SCc3ccccc3)nc3ccccc32)C(O)C1O` (stereo unspecified), the growth inhibition in assay [1] was -3.5%; in assay [2], 1.45%; in assay [3], -9.1%; in assay [4] it was -11.9%; in assay [5] it was 6.4%; in assay [6], 0.1%.
Take `Cc1ccn2c(=O)c(CCBr)c(C)nc2c1`: the growth inhibition in assay [1] is 12.8%; in assay [2], -4.65%; in assay [3], 5.25%; in assay [4], 13.8%; in assay [5], 6.05%; in assay [6], 2.25%.
As for `NC(CC1=CS(=O)(=O)c2ccc(Cl)cc21)C(=O)O` (stereo unspecified), the growth inhibition in assay [1] was 18.4%; in assay [2], 19.3%; in assay [3], 4.45%; in assay [4], -16.2%; in assay [5] it was 23.8%; in assay [6] it was 23.9%.
Take `CCN(CC)c1ccc(N=Nc2ccc(C)cc2)cc1`: the growth inhibition in assay [1] is -6.7%; in assay [2], -22.5%; in assay [3], -12.5%; in assay [4] it was -0.4%; in assay [5], -15.8%; in assay [6], 12.1%.
Regarding `Cc1ccc(C(=O)NC(N)=O)cc1`, the growth inhibition in assay [1] was 12.4%; in assay [2], -6.25%; in assay [3], -17.8%; in assay [4], -51.4%; in assay [5], -13.1%; in assay [6], -18.6%.
`CC(NCc1c(O)ccc2c(-c3ccccc3)cc(=O)oc12)C(=O)O` (stereo unspecified): the growth inhibition in assay [1] is -39.4%; in assay [2], -19.1%; in assay [3], -32.6%; in assay [4] it was 4.35%; in assay [5], -4.95%; in assay [6], -14.8%.
`C=CCO[Si](C=C)(OCC=C)OCC=C`: the growth inhibition in assay [1] was 31.8%; in assay [2] it was -10.9%; in assay [3], -5.35%; in assay [4] it was 10.7%; in assay [5], 9.6%; in assay [6], -3.95%.
Regarding `NC(=O)CNC(=O)CN1C(=O)c2ccccc2C1=O`, the growth inhibition in assay [1] was 9.05%; in assay [2] it was -14.6%; in assay [3], -13.1%; in assay [4], 8.65%; in assay [5] it was 2.1%; in assay [6], -4.2%.
Take `c1ccc(-c2oc3ccc4ccccc4c3c2-c2ccc(OCCN3CCCC3)cc2)cc1`: the growth inhibition was 75.8% (active) in assay [1]; 58.4% in assay [2]; 66.8% in assay [3]; 61.2% in assay [4]; 51.4% in assay [5]; 61.5% in assay [6].
Regarding `COc1ccc(C(=O)c2cccc(C(=O)c3ccc(OC)cc3)c2)cc1`, the growth inhibition is -13.1% in assay [1]; -19.4% in assay [2]; -3.5% in assay [3]; -0.9% in assay [4]; -13.5% in assay [5]; -4.15% in assay [6].
`Cc1nnnn1-c1ccc([N+](=O)[O-])cc1`: the growth inhibition in assay [1] is 8.45%; in assay [2] it was 8.35%; in assay [3], -1.5%; in assay [4] it was -17.6%; in assay [5], 0.75%; in assay [6], 7.4%.
Consider `CC(C)=C/C(C)=N/Nc1ccc([N+](=O)[O-])cc1[N+](=O)[O-]`, for which the growth inhibition in assay [1] is 5.9%; in assay [2], 5.6%; in assay [3] it was 13.5%; in assay [4] it was 2.05%; in assay [5] it was 12.8%; in assay [6], -0.2%.
As to `Nc1ccc(C(=O)O)cn1`, the growth inhibition in assay [1] was -20.4%; in assay [2], -11.1%; in assay [3] it was 29.6%; in assay [4], -34.5%; in assay [5], 9.95%; in assay [6] it was -0.45%.
On to `c1ccc(N=NC(N=Nc2ccccc2)=P(c2ccccc2)(c2ccccc2)c2ccccc2)cc1`, for which the growth inhibition in assay [1] is 56.4%; in assay [2], 98.7% (active); in assay [3], 53%; in assay [4], 64.6%; in assay [5], 46.7%; in assay [6], 61.9%.
As to `CCc1ccc(NS(=O)(=O)c2ccc3ccccc3c2)cc1`, the growth inhibition in assay [1] is 96% (active); in assay [2], 97.5% (active); in assay [3] it was 96.9% (active); in assay [4], 94.6% (active); in assay [5], 96.5% (active); in assay [6], 96.4% (active).
With `CS(C)=O.[Cl-].[Cl-].[NH-]CC(O)C[N-]CC(O)CN.[Pt+4]` (stereo unspecified), the growth inhibition was -9.2% in assay [1]; -19.7% in assay [2]; -20.4% in assay [3]; -9.65% in assay [4]; -3.5% in assay [5]; 9.55% in assay [6].
For `NS(=O)(=O)c1ccc(N=C2C(=O)Nc3ccccc32)cc1`, the growth inhibition is 1.05% in assay [1]; -6.1% in assay [2]; -14.6% in assay [3]; 17.6% in assay [4]; -23.8% in assay [5]; 4.95% in assay [6].
Regarding `Cc1ccccc1C(=O)N1CCOCC1`, the growth inhibition in assay [1] was -10.9%; in assay [2] it was 3.7%; in assay [3] it was -0.1%; in assay [4], -13.4%; in assay [5], 16.1%; in assay [6], 21.4%.
In the case of `COC(=O)/C=C(/N)CC(=O)OC`, the growth inhibition in assay [1] is 16.9%; in assay [2], -25.4%; in assay [3] it was -8.35%; in assay [4], 10.9%; in assay [5], -15.9%; in assay [6] it was 1.75%.
Take `O=C(O)/C(Cc1ccc([N+](=O)[O-])cc1)=N\O`: the growth inhibition was -4.2% in assay [1]; 6.85% in assay [2]; -25.4% in assay [3]; -16.6% in assay [4]; 17.4% in assay [5]; -2.8% in assay [6].
On to `Oc1cc(-n2cccn2)c(O)cc1-n1cccn1`, for which the growth inhibition was 23.1% in assay [1]; -4.75% in assay [2]; 15.3% in assay [3]; 5.25% in assay [4]; 12.2% in assay [5]; -39% in assay [6].
For the molecule `CCCCCCC(C)Oc1ccccc1Cl` (stereo unspecified), the growth inhibition in assay [1] is 5.35%; in assay [2] it was -11.5%; in assay [3], 7.9%; in assay [4], -23.9%; in assay [5], 6.4%; in assay [6] it was -20.6%.
In the case of `OC1CSc2ccccc2-n2cccc21` (stereo unspecified), the growth inhibition in assay [1] was 25.8%; in assay [2], 6.4%; in assay [3] it was 21.8%; in assay [4], 32.9%; in assay [5], 6.75%; in assay [6], 16.4%.
Consider `Nc1ccc(COCCOCc2ccc(N)cc2)cc1`, for which the growth inhibition in assay [1] is -4.35%; in assay [2] it was 1.7%; in assay [3], -4.25%; in assay [4], -5.6%; in assay [5], 2.8%; in assay [6], 17.4%.
On to `O=C(c1cccc(C(F)(F)F)c1)c1ccccc1Cc1ccccc1`, for which the growth inhibition is 3.85% in assay [1]; 13.9% in assay [2]; 12.2% in assay [3]; -28.1% in assay [4]; 14.2% in assay [5]; 42% in assay [6].
As to `Nc1ccccc1SC1CC(=O)N(c2ccc(Oc3ccc(Cl)cc3)cc2)C1=O` (stereo unspecified), the growth inhibition in assay [1] was 25.6%; in assay [2], 12.2%; in assay [3], 13.8%; in assay [4], -12.2%; in assay [5], -0.15%; in assay [6], 2.55%.
As for `CCCS(=O)(=O)N(CC)CC`, the growth inhibition is -0.4% in assay [1]; -10.8% in assay [2]; -1.9% in assay [3]; -27.5% in assay [4]; -5.65% in assay [5]; -15.4% in assay [6].
On to `COC(=O)C1(C)C(=O)NC(=O)CC1C` (stereo unspecified), for which the growth inhibition is 9.65% in assay [1]; 0% in assay [2]; 1% in assay [3]; -30.5% in assay [4]; -2.5% in assay [5]; -3.2% in assay [6].
For `CCOC(=O)C(=N\Nc1cc(C)cc(C)c1)/C(C)=N\NC(N)=S`, the growth inhibition in assay [1] was 25.1%; in assay [2], 38.8%; in assay [3], 20.1%; in assay [4], 57.5%; in assay [5], 58.5%; in assay [6] it was 45.6%.
Take `Nc1nc(Cl)cc(Nc2cc(Cl)cc(Cl)c2)n1`: the growth inhibition was 83.2% (active) in assay [1]; 53.6% in assay [2]; 79.7% (active) in assay [3]; 63.7% in assay [4]; 59.6% in assay [5]; 82.3% (active) in assay [6].
For `Cc1c(CO)[n+](=O)c2ccccc2n1[O-]`, the growth inhibition in assay [1] is 30.4%; in assay [2] it was 12.6%; in assay [3], 0.45%; in assay [4], -22.6%; in assay [5] it was 3.4%; in assay [6], 21.7%.
For `COc1ccc(/C=C/c2cnc3ccccc3n2)cc1OC`, the growth inhibition in assay [1] was 28.8%; in assay [2] it was -4.55%; in assay [3] it was 58.4%; in assay [4], 25.8%; in assay [5], 45.4%; in assay [6], 81% (active).
Take `O=C(Nc1ccc2c(c1)C(O)c1ccccc1-2)C(F)(F)F` (stereo unspecified): the growth inhibition is 11.4% in assay [1]; -4.3% in assay [2]; 18.9% in assay [3]; 8.35% in assay [4]; 6.85% in assay [5]; 16.1% in assay [6].
